# Screening data: PubChem BioAssay, National Center for Advancing Translational Sciences (NCATS)
# G9a block: G9a (human) methyltransferase inhibition. G9a H3K9 monomethylation, AlphaScreen, 2 h. Potency, µM (titrated, usually from 102 µM), without a hit: at the top dose activity, negative = inhibition, actives largely listed as inhibitors. 350,000 tested, 8.8% active. AID 504332; further: potency means the concentration at half of the fitted maximal effect; nearly all actives have a fitted effect of over 75% in size
# Target sequence (Q96KQ7 913-1193 limits assumed): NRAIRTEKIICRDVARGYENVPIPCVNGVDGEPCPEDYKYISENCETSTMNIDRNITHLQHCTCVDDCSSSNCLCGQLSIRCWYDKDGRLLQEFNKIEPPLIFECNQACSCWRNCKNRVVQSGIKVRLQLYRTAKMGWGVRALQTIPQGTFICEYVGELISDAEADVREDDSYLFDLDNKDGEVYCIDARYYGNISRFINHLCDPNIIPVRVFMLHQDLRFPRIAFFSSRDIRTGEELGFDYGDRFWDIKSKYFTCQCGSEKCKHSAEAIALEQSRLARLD
#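 Quantitative HTS format: methyltransferase activity on a biotin-tagged H3K9 peptide is measured by AlphaScreen, using a rabbit anti-monomethyl-H3K9 antibody with streptavidin donor and anti-IgG acceptor beads. Final levels are 20 nM enzyme, 500 nM peptide, 20 uM SAM; 2 h RT.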
# Tau FP inhib: inhibitors of human tau fibril formation; 280,000 tested, 0.39% active; K18 P301L tau heparin fibrillization, Alexa594 FP, 6 h; AID 1468; Potency, µM (titrated, usually from 57.7 µM), without a hit: top-dose activity, negative = inhibition, usual class: inhibitors; further: potency means the concentration at half of the fitted maximal effect; nearly all actives have a fitted effect of over 55% in size
# Target sequence (P10636 561-689 P618L limits assumed): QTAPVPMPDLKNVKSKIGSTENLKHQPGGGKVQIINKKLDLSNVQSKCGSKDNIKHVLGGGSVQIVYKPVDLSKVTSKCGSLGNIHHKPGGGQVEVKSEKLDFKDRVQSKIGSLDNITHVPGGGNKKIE
#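 Human K18 P301L fragment (15 uM unlabeled plus 0.24 uM Alexa 594-labeled) in 100 mM sodium acetate pH 7 with compound, aggregation induced by 20 uM heparin for 6 hr at 37 C. ThT (30 uM) added for 1 hr, then Alexa 594 FP read.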
# Coupling enz: inhibits coupling enzyme system, counter-screen for aldolase hits; coupling enzyme system counterscreen, AmpLite Red fluorescence; activity change, negative = inhibition, % at 58.2 µM, hits read low; 290,000 tested, 0.67% active; in the data active means activity change below about -30%
#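 Counterscreen of the coupled detection system alone, without aldolase: glyceraldehyde-3-phosphate coupling enzymes plus AmpLite Red readout. Compounds at 57.5 uM final, 10 min RT preincubation, 20 min RT reaction, fluorescence 525/598 nm.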
# Tau fluor counter: counter-screen for tau fibril formation inhibitors; 280,000 tested, 0.93% active; Potency, µM (titrated, usually from 57.7 µM), for inactives: at the highest dose activity change, negative = decrease; tau K18 P301L Alexa594 fluorescence, heparin fibrillization; AID 1463; further: potency means the concentration at half of the fitted maximal effect; nearly all actives have a fitted effect of over 55% in size
#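 Human K18 P301L tau (15 uM unlabeled plus 0.24 uM Alexa 594-labeled, final) in 100 mM sodium acetate pH 7 was mixed with compound and 20 uM heparin and incubated 6 hr at 37 C.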
# Tau fibril ThT: inhibitors of human tau fibril formation, thioflavin T binding; P10636; recombinant tau K18 P301L (four-repeat tau fragment), heparin-induced fibrillization, ThT fluorescence; Potency, µM (titrated, usually from 57.4 µM), for inactives: at the highest dose activity, negative = inhibition, actives largely listed as inhibitors; 270,000 tested, 2.1% active; further: potency means the concentration at half of the fitted maximal effect; nearly all actives have a fitted effect of over 55% in size
#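 Aggregation was driven by heparin (20 uM final) acting on recombinant tau […] bearing P301L in 100 mM sodium acetate pH 7; fibrils were detected with Thioflavin T.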
# Sfp inh: Sfp phosphopantetheinyl transferase inhibition; 310,000 tested, 3.5% active; Potency, µM, for inactives: largest response in the series, negative = inhibition, hits mostly inhibitors; Q9F4F7; Biochemical Sfp PPTase activity, qHTS;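 further: the enzyme is Sfp with the accession as filed and its product quenches rhodamine fluorescence; potency means the concentration at half of the fitted maximal effect; 0% = enzyme reaction without inhibitor and -100% = no enzyme wells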
#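 Fluorescence-quenching assay with 15 nM Sfp, 5 uM rhodamine-CoA and 12.5 uM BHQ-2-labelled ybbR peptide in pH 7.6 Hepes/MgCl2 buffer. Enzyme was pre-incubated with compound for 15 min at room temperature. Rate was taken from the 30-min fluorescence change (525/598 nm).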
# * = called active by the depositor; ? = inconclusive; nt = no result shown; ! = not active in a repeat; [ ] = another dose, or the depositor's remark. This is a sample that favours compounds with a hit; in the whole collection about 11% have one here. Unless noted, the call rests on the fitted dose curve; in most records, active means well fitted curve in the direction sought with a large enough effect; inconclusive means small, poorly fitted or top-dose-only effect, or another doubt; inactive means no such curve, though single readings can be large; an effect the other way counts as inactive or inconclusive. Unless noted, on the % scale 0 is the no-effect control and ±100 the full control effect.
SMILES,G9a block,Tau FP inhib,Coupling enz,Tau fluor counter,Tau fibril ThT,Sfp inh
Cc1ccccc1N=Nc1c(O)n(C)c2ccccc12,7.94µM*,nt,-5.8,nt,nt,-26.2%
O=C(CNS(=O)(=O)c1c(F)cc(F)cc1Br)OCC(=O)N1CCCC1=O,0.1%[0.501 µM],nt,nt,nt,nt,nt
NC(=O)CC(NC(=O)Cc1cccc2ccccc12)c1ccc(N2CCc3ccccc3C2)c([N+](=O)[O-])c1 (stereo not drawn),?,-1.8%,-3.3,?,11.2µM*,-25.8%
CC(=O)O[C@H]1C(=O)[C@@]2(C)[C@H]([C@H](OC(=O)c3ccccc3)[C@]3(O)C[C@H](OC(=O)[C@H](O)[C@@H](NC(=O)c4ccccc4)c4ccccc4)C(C)=C1C3(C)C)[C@]1(OC(C)=O)CO[C@@H]1C[C@@H]2O,6.6%[12.7 µM],-1.8%,0.5,-15.9%,?,50.1µM*!
Cc1oc(/N=C/c2ccccc2)c(C#N)c1C,?,nt,1.2,nt,nt,6.4%
N#CC1=CN(Cc2ccccc2)C=C(/C=N/Nc2ccccc2)C1,3.55µM*,-14.1%,-0.2,?,?,-20.5%
COC(=O)c1sc2cccc(F)c2c1S(=O)(=O)NCc1ccc(Cl)cc1,-0.3%[59 µM],-15.7%,nt,-19.7%,-3.1%,nt
COc1cccc(CN2CCNC(=O)C2CC(=O)O)c1OC (stereo not drawn),?,6.9%,2.2,1.5%,-3.2%,7.0%
O=c1c2c([N+](=O)[O-])cc([N+](=O)[O-])cc2sn1Cc1ccccc1,1µM*,nt,0.9,nt,nt,2.24µM*
COc1cccc(/C=C2\SC(N3CCCC(C)C3)=NC2=O)c1OC (stereo not drawn),70.8µM*,nt,-1.8,nt,nt,-10.0%
O=c1cc(O)sc2ccccc12,-41.2%,2.2%,6.0,1.2%,-10.0%,8.9%
Cc1cc(/C=C2/C(=O)N(C)C(=S)N2C)c(C)n1C1CC1,79.4µM*,-10.8%,-0.7,-16.8%,?,-17.3%
CN1CN(C)C(c2ccncc2)=C1c1ccncc1,39.8µM*,-36.3%,-2.2,4.1%,nt,-10.6%
CCC1CCCCN1C(=O)c1c[nH]c2ccc(S(=O)(=O)Nc3cccc(OC)c3)cc2c1=O (stereo not drawn),-36.2%[59 µM],-8.5%,nt,-14.9%,-7.8%,nt
Cc1ccc(C(=O)NC2=NCCS2)cc1,8.8%[12.7 µM],0.6%,-0.6,-0.9%,-1.0%,7.9%
O=C(COc1ccccc1F)N1CCCc2ccccc21,-14.8%[0.501 µM],nt,-4.8,nt,nt,15.6%
CCc1cccc(C)c1NC(=O)C(CC)Sc1nc2ccncc2[nH]1 (stereo not drawn),3.1%[59 µM],0.8%,nt,-4.5%,1.4%,nt
COc1ccc(/C=N/n2cnn(Cc3ccccc3Cl)c2=S)cc1,28.2µM*,?,0.3,?,-12.1%,25.1µM*
O=C(CSc1nnc(-c2cc3ccccc3cc2O)n1Cc1ccco1)c1ccc(F)cc1,?,-5.1%,-0.6,?,-19.8%,21.3%
O=c1[nH]c2ccc(Br)cc2c(-c2ccccc2)c1CN1CCOCC1,50.1µM*,?,-1.2,-18.4%,22.4µM*,-10.7%
COc1ccc(CNCCC(c2ccc(C)cc2)c2ccco2)cc1 (stereo not drawn),5.01µM*,10.1%,nt,-3.7%,-6.0%,nt
CCCn1c(N)c(N(CCOC)C(=O)COC(=O)c2ccccc2NCCO)c(=O)[nH]c1=O,8.91µM*,nt,nt,nt,nt,nt
Cc1ccc(S(=O)(=O)NC(C)C(=O)N2CCOCCOCCOCCOCC2)cc1 (stereo not drawn),39.8µM*,nt,0.9,nt,nt,29.5%
CCCCn1c(O)c(/C=C/C=C/C=Nc2ccccc2)sc1=S,2.82µM*,?,-13.6,-26.3%,3.16µM*,-34.2%
CCN(CC)CCN(C(=O)c1ccc(N2C(=O)CCC2=O)cc1)c1nc2cc3c(cc2s1)OCCO3,50.1µM*,-0.6%,0.2,-13.0%,-12.3%,?
SMILES,G9a block,Tau FP inhib,Coupling enz,Tau fluor counter,Tau fibril ThT,Sfp inh
COCCNC(=O)Nc1ccc2nc(-c3cccs3)c(-c3cccs3)nc2c1,21.6%[12.7 µM],15.8µM*,-0.5,15.8µM*[quencher],?,?
COc1cc(C(Nc2ccc3c(c2)OCO3)C(=O)NC2CCCCC2)cc(OC)c1OC (stereo not drawn),2.82µM*,1.9%,-21.2,-9.4%,-10.3%,12.6µM*
COc1ccc(CNC(=O)C(C)n2ccc3cc(S(=O)(=O)N4CCCC4)ccc32)cc1OC (stereo not drawn),?,-1.6%,nt,-8.3%,6.2%,nt
O=C(CSc1nnc(CNC(=O)c2ccccc2F)n1-c1ccccc1)Nc1ccccc1F,-25.0%[59 µM],10.4%,nt,5.9%,6.0%,nt
CC(C)(C)c1ccc(C(=O)Nc2ccc(Cl)cc2)cc1,-64.1%[59 µM],-0.2%,-0.6,-12.2%,-10.7%,-5.6%
COC(=O)CSc1nc2c(c(-c3ccc(O)cc3)c1C#N)CCCC2,?,?,2.8,?,-11.7%,-0.6%
N#Cc1cccc(-n2nnnc2-c2ccccn2)c1,-15.2%,-1.8%,0.8,14.1µM*[quencher],6.31µM*,4.5%
CC(C)[C@H]1CN=C2N(C[C@H](C)NC(=O)CCC3CCCCC3)[C@H](Cc3ccc(O)cc3)CN21,?,-2.1%,0.2,-5.3%,-7.5%,50.1µM*
O=c1[nH]sc2ccccc12,1.78µM*,25.1µM*,-0.9,-14.5%,11.2µM*,5.01µM*
O=C(c1cnccn1)N1CCC2(CCCN(Cc3nccs3)C2)CC1,-3.0%[12.7 µM],nt,0.2,nt,nt,13.9%
Cc1ccc(NC(=O)CSc2nc3ccc(Nc4nc(N5CCOCC5)nc(N5CCOCC5)n4)cc3s2)cc1,35.5µM*,nt,nt,nt,nt,?
CCCCN(C)CCCNC(=O)c1cc(Nc2ccc(OC)c(OC)c2)nc2ccccc12,70.8µM*,nt,-0.7,nt,nt,2.9%
O=C(c1ccccc1)c1ccc(OCCCN2CCCC2)cc1,2.51µM*,1.3%,-0.4,7.6%,3.6%,-37.3%
COC(=O)c1ccc(C(=O)OC)c(NC(=O)Oc2ccccc2)c1,42.6%[59 µM],10.2%,-2.0,-3.2%,-16.5%,8.2%
Cc1ccc(NC(=O)CN(C)Cc2c(O)ccc3ccccc23)cc1,1.41µM*,nt,-2.6,nt,nt,-17.4%
O=C(C1=C(O)C(=O)N(CCOCCO)C1c1cccs1)c1cccs1 (stereo not drawn),44.7µM*,2.2%,0.0,2.4%,-10.0%,-21.0%
O=C(CSc1nnc(NC(=O)c2ccccc2)s1)NCC1CCCO1 (stereo not drawn),?,nt,-0.4,nt,nt,3.6%
CCn1cc(C(=O)O)c(=O)c2cc(F)c(N3CCNC(C)C3)c(F)c21 (stereo not drawn),11.2µM*!,-10.4%,-1.7,-3.5%,-2.0%,-2.4%
Brc1ccc(-c2csc(-c3ccncc3)n2)cc1,3.9%[59 µM],3.5%,-1.1,-11.9%,-6.7%,17.5%
